Results: PubChem BioAssay (EPA / NIEHS)
Inconclusive results are not listed. The source made the active and inactive calls. How the source made its calls, unless noted: active means hit-call score of the fitted dose curve at least 0.9, where 1 is the maximum; inconclusive means response in the unintended direction; inactive means score below 0.9.

Columns and labels:
[1] = ATG_TCF_b_cat_CIS: Attagene CIS-FACTORIAL HepG2 Assay for human T-Cell-Factor with beta-catenin (TCF/b-cat) (AID 2282965; active means hit-call score of the fitted dose curve at least 0.9, where 1 is the maximum; inactive means score below 0.9); details: HepG2 TCF/beta-catenin cis-reporter transcription, actives raise or lower the signal
In short: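 Cells of the HepG2 line carry transiently transfected reporter units whose promoters respond to endogenous factors. Twenty-four hours post-dosing, reporter mRNA induction is measured by fluorescent RT-PCR and capillary electrophoresis, with DMSO as baseline.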

[2] = ATG_TAL_CIS: Attagene CIS-FACTORIAL HepG2 Assay for human TAL Basal Promoter (AID 2282966; active means hit-call score of the fitted dose curve at least 0.9, where 1 is the maximum; inactive means score below 0.9;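 further: background control endpoint measuring basal TAL promoter reporter mRNA not a specific factor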); details: HepG2 Attagene cis-factorial TAL promoter reporter; actives raise or lower the signal
In short: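 HepG2, transient MRTU transfection, 24 h compound exposure; RNA → oligo(dT) RT → PCR → 6-FAM primer extension → HpaI digest → CE fluorescence. Bidirectional curve fit vs DMSO. Background-control readout.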

[3] = ATG_TGFb_CIS: Attagene CIS-FACTORIAL HepG2 Assay for human Transforming Growth Factor (TGF) (AID 2282967; active means hit-call score of the fitted dose curve at least 0.9, where 1 is the maximum; inactive means score below 0.9); details: HepG2 Attagene CIS TGFb reporter, mRNA transcription; actives raise or lower the signal
In short: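 Transient MRTU transfection of HepG2 (FuGene 6). Dose 24 h. TriZol RNA, oligo(dT) RT, PCR, 6-FAM primer extension, HpaI cut, CE. Bidirectional fit, DMSO = baseline.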

[4] = biological target: X-box-binding protein 1 (Homo sapiens) (UniProt P17861); assay: ATG_Xbp1_CIS: Attagene CIS-FACTORIAL HepG2 Assay for human X-box Binding Protein 1 (XBP1) (AID 2282972; active means hit-call score of the fitted dose curve at least 0.9, where 1 is the maximum; inactive means score below 0.9); details: HepG2 XBP1 cis-element reporter, Attagene multiplex; actives raise or lower the signal
X-box-binding protein 1 (Homo sapiens), sequence (P17861 whole entry, looked up): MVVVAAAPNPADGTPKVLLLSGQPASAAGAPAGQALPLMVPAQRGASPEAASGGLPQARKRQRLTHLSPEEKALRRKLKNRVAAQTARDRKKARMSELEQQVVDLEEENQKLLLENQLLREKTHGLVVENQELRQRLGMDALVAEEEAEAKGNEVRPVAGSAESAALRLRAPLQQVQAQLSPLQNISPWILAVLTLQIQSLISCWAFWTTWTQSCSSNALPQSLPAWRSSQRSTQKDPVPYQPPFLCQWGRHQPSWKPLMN
In short: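 Multiplexed cis-reporter readout in transfected HepG2 liver cells. Exposure lasted 24 hours. Activity in either direction was fitted against DMSO as negative control and baseline.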

[5] = ATG_M_19_TRANS: Attagene TRANS-FACTORIAL HepG2 Assay for M19 Transcription Factor (Internal Marker) (AID 2282974); details: HepG2 Attagene TRANS-FACTORIAL M19 internal marker reporter
In short: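 Using RT-PCR and capillary electrophoresis, reporter mRNA from transiently transfected human HepG2 cells was quantified following 24 h exposure; activity was fitted in the positive direction against DMSO.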

[6] = ATG_GAL4_TRANS: Attagene TRANS-FACTORIAL HepG2 Assay for GAL4 (Internal Marker) (AID 2282976); details: HepG2 Attagene TRANS GAL4 internal marker reporter
In short: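 RT-PCR/capillary electrophoresis readout of reporter mRNA. HepG2, transient MRTU transfection (GAL4-UAS reporters), 24 h compound exposure. Background-control endpoint, positive direction vs DMSO baseline.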

[7] = biological target: Glucocorticoid receptor (Homo sapiens) (UniProt P04150); assay: ATG_GR_TRANS: Attagene TRANS-FACTORIAL HepG2 Assay for human Glucocorticoid Receptor (GR) (AID 2282978); details: HepG2 Attagene TRANS GR reporter, mRNA transcription;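 further: activators score as hits since higher reporter transcript over DMSO is fitted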
Glucocorticoid receptor (Homo sapiens), sequence (P04150 whole entry, looked up, the tested form may be a part): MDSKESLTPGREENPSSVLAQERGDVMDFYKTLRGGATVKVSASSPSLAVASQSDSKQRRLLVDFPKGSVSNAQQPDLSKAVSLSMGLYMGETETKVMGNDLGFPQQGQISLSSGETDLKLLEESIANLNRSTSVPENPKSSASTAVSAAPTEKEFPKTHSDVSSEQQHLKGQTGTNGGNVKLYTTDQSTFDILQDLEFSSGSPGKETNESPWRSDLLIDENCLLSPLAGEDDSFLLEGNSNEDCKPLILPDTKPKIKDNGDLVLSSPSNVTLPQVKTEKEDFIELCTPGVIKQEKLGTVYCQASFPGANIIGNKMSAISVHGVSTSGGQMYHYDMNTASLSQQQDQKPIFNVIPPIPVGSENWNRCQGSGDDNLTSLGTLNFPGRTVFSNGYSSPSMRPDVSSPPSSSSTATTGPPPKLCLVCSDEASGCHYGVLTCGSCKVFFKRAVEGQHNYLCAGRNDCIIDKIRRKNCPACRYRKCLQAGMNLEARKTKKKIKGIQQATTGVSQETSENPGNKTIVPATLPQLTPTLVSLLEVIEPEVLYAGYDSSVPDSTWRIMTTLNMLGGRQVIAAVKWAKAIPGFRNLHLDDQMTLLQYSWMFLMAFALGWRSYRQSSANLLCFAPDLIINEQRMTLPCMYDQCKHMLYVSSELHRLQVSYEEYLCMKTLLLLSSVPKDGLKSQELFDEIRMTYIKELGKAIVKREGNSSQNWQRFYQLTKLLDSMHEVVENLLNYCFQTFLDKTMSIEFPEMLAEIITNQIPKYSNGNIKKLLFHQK
In short: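 Exogenous NR-GAL4 fusion activity was assessed through induced GAL4-UAS reporter transcripts in transfected human HepG2 cells, quantified after 24 h by RT-PCR and fluorescent capillary electrophoresis with DMSO as baseline.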

[8] = biological target: Oxysterols receptor LXR-alpha (Homo sapiens) (UniProt Q13133); assay: ATG_LXRa_TRANS: Attagene TRANS-FACTORIAL HepG2 Assay for human Liver X Receptor alpha (LXRa) (AID 2282980); details: HepG2 Attagene TRANS reporter, LXRa transactivation
In short: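 Read-out: reporter transcript levels by RT-PCR plus capillary electrophoresis, fluorescence intensity. Transiently transfected HepG2, exogenous NR-GAL4 chimera, GAL4-UAS reporters; 24 h compound exposure. Activity = increase over DMSO negative control.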

[9] = biological target: Oxysterols receptor LXR-beta (Homo sapiens) (UniProt P55055); assay: ATG_LXRb_TRANS: Attagene TRANS-FACTORIAL HepG2 Assay for human Liver X Receptor beta (LXRb) (AID 2282981); details: HepG2 Attagene TRANS GAL4-LXRb reporter, mRNA
Oxysterols receptor LXR-beta (Homo sapiens), sequence (P55055 whole entry, looked up, the tested form may be a part): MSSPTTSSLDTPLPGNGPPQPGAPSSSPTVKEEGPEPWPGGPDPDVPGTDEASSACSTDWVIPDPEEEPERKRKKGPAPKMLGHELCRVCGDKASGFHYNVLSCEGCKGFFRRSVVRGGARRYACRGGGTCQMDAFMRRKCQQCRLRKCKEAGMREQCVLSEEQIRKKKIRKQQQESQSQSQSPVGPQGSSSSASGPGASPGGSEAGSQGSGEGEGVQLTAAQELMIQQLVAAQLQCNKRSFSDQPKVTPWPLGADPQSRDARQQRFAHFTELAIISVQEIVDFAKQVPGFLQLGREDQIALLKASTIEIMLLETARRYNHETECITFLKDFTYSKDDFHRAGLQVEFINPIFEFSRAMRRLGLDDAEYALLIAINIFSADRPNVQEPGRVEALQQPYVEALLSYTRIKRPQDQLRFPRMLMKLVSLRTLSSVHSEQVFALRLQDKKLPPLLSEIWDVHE
In short: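 Multiplexed reporter assay, HepG2, 24 h dosing. Fluorescence of labelled RT-PCR products after capillary electrophoresis gives transcript level; positive fitting direction relative to DMSO.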

[10] = biological target: Hepatocyte nuclear factor 4-alpha (Homo sapiens) (UniProt P41235); assay: ATG_HNF4a_TRANS: Attagene TRANS-FACTORIAL HepG2 Assay for human Hepatocyte Nuclear Factor 4 alpha (HNF4a) (AID 2282982); details: HepG2 HNF4a transactivation reporter, mRNA readout
Hepatocyte nuclear factor 4-alpha (Homo sapiens), sequence (P41235 whole entry, looked up, the tested form may be a part): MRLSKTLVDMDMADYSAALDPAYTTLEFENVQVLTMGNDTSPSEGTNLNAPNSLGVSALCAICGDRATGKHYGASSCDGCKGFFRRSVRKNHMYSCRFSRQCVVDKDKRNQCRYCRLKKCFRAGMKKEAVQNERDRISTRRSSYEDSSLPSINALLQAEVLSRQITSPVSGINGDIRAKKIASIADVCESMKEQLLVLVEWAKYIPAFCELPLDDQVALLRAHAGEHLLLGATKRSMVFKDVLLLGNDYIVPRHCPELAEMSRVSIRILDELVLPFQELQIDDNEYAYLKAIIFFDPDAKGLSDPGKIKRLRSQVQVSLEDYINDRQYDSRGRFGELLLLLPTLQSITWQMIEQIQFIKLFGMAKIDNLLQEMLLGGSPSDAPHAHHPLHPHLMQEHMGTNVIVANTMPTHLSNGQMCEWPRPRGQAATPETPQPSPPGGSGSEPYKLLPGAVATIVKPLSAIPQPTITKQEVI
In short: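 Endpoint reflects transcriptional activation of a GAL4-UAS reporter by an HNF4a-GAL4 chimera in transfected HepG2 cells, 24 h post-dosing. Fluorescence from RT-PCR products separated by capillary electrophoresis; DMSO baseline.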

[11] = ATG_M_06_TRANS: Attagene TRANS-FACTORIAL HepG2 Assay for M06 Transcription Factor (Internal Marker) (AID 2282983); details: HepG2 Attagene TRANS M06 internal marker reporter
In short: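 Read-out: fluorescent reporter cDNA fragments resolved by capillary electrophoresis after RT-PCR and HpaI cut. Source cells were HepG2 carrying transfected multi-reporter GAL4 constructs, dosed 24 h. Increase over DMSO control analysed.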

[12] = ATG_M_32_TRANS: Attagene TRANS-FACTORIAL HepG2 Assay for M32 Transcription Factor (Internal Marker) (AID 2282984); details: HepG2 Attagene TRANS M32 internal marker reporter;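 further: transcript level of a background control reporter unit measured by RT-PCR and capillary electrophoresis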
In short: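 Internal-marker readout from a multiplexed transcription reporter panel. HepG2 cells were transfected with GAL4-UAS reporter units, treated 24 hours, and reporter transcript levels determined by fluorescence after RT-PCR and capillary separation.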

[13] = biological target: Nuclear receptor subfamily 4 group A member 2 (Homo sapiens) (UniProt P43354); assay: ATG_NURR1_TRANS: Attagene TRANS-FACTORIAL HepG2 Assay for human Nuclear Receptor Related Protein 1 (NURR1) (AID 2282985); details: HepG2 Attagene TRANS reporter, mRNA readout
Nuclear receptor subfamily 4 group A member 2 (Homo sapiens), sequence (P43354 whole entry, looked up): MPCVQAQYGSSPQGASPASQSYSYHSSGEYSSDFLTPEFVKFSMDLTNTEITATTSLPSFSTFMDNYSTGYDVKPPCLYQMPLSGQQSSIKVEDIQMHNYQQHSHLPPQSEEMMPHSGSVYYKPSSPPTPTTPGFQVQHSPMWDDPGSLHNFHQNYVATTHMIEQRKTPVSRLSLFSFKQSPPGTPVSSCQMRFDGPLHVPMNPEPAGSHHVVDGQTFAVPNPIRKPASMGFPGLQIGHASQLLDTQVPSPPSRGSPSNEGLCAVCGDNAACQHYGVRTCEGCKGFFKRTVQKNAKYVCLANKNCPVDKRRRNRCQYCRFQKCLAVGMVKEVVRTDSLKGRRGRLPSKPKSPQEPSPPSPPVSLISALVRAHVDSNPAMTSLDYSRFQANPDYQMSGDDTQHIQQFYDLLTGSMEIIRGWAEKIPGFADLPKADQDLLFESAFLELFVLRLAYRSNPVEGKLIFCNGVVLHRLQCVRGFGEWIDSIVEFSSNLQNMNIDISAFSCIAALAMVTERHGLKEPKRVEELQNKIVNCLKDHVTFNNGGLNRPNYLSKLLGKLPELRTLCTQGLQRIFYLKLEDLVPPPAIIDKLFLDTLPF
In short: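 Endpoint: reporter mRNA increase relative to DMSO. HepG2 cells transfected with reporter units, treated 24 h; RNA processed by RT-PCR, labelling, HpaI digestion and capillary electrophoresis.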

[14] = biological target: Transcriptional activator Myb (Homo sapiens) (UniProt P10242); assay: ATG_Myb_CIS: Attagene CIS-FACTORIAL HepG2 Assay for human Myeloblastosis (Myb) Proto-Oncogene Transcription Factor (AID 2282986; active means hit-call score of the fitted dose curve at least 0.9, where 1 is the maximum; inactive means score below 0.9); details: HepG2 Attagene CIS-FACTORIAL Myb reporter transcription; actives raise or lower the signal
Transcriptional activator Myb (Homo sapiens), sequence (P10242 whole entry, looked up): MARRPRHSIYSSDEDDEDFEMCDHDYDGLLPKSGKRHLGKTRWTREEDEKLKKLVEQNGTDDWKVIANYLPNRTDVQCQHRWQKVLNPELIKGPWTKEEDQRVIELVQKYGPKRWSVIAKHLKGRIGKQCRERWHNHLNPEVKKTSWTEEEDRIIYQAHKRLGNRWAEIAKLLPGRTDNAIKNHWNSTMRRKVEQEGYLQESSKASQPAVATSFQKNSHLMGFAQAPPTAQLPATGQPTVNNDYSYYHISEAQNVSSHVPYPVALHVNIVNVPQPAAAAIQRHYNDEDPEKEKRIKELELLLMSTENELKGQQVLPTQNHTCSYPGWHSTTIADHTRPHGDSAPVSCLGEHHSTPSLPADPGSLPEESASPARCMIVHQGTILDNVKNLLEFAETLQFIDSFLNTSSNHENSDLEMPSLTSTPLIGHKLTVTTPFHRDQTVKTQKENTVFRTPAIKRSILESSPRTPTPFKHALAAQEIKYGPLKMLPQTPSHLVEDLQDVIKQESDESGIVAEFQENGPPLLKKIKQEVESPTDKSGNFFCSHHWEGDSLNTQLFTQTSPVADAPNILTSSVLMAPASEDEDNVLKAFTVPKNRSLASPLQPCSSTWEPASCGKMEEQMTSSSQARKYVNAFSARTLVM
In short: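 In this HepG2 transient-transfection format, cis-regulated reporter mRNA is quantified 24 h post-dosing by RT-PCR with capillary electrophoresis, fitted bidirectionally to DMSO baseline.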

[15] = biological target: Estrogen receptor (Homo sapiens) (UniProt P03372); assay: ATG_ERa_TRANS: Attagene TRANS-FACTORIAL HepG2 Assay for human Estrogen Receptor alpha (ERa) (AID 2282970); details: HepG2 Attagene TRANS ERa GAL4 reporter, mRNA
Estrogen receptor (Homo sapiens), sequence (P03372 whole entry, looked up, the tested form may be a part): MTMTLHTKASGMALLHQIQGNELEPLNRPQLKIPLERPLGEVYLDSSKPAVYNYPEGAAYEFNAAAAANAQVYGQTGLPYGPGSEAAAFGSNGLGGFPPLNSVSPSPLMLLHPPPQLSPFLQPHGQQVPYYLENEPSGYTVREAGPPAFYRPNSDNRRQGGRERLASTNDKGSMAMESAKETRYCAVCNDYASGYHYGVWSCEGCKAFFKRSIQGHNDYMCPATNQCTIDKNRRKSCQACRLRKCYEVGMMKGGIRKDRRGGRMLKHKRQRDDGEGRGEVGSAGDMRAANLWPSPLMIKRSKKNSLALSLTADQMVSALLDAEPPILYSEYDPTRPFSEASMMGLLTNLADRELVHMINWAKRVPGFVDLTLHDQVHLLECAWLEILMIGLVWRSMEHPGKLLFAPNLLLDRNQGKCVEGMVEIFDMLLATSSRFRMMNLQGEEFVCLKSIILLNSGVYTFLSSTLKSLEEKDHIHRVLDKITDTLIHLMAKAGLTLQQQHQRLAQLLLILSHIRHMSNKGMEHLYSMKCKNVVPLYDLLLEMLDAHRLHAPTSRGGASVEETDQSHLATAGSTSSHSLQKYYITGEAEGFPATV
In short: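 Reporter mRNA induction after 24 hours, detected by fluorescent RT-PCR and capillary electrophoresis, gives the read-out. Cells are HepG2 transiently transfected with GAL4-UAS reporter transcription units responding to chimeric NR-Gal4. Activity is taken as gain of signal over DMSO baseline.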

[16] = biological target: Estrogen-related receptor gamma (Homo sapiens) (UniProt P62508); assay: ATG_ERRg_TRANS: Attagene TRANS-FACTORIAL HepG2 Assay for human Estrogen-Related Receptor gamma (ERRg) (AID 2282977); details: HepG2 Attagene TRANS reporter, ERRg transactivation;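 further: hits increase reporter signal over DMSO so potencies reflect activators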
Estrogen-related receptor gamma (Homo sapiens), sequence (P62508 whole entry, looked up, the tested form may be a part): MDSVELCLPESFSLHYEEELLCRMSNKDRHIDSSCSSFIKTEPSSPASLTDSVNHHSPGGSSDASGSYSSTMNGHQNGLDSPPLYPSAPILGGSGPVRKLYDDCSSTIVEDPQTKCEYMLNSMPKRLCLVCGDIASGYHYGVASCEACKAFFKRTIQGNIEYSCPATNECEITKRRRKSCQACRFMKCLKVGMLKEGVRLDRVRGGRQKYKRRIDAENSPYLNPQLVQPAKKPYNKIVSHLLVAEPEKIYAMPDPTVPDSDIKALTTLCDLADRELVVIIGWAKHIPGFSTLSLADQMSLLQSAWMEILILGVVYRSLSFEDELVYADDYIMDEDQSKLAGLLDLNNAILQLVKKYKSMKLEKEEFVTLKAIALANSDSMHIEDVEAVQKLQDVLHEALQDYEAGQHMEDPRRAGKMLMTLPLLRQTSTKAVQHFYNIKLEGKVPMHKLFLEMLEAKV
In short: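 Induction of reporter transcripts through a chimeric NR-Gal4 protein is quantified in transfected human HepG2 liver cells after 24 h chemical exposure, using RT-PCR with capillary electrophoresis detection and DMSO as baseline.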

[17] = biological target: Nuclear receptor subfamily 1 group I member 3 (Homo sapiens) (UniProt Q14994); assay: ATG_CAR_TRANS: Attagene TRANS-FACTORIAL HepG2 Assay for human Constitutive Androstane Receptor (CAR) (AID 2282969); details: HepG2 Attagene TRANS-FACTORIAL CAR reporter;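 further: activators raise reporter mRNA above DMSO so AC50 marks induction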
Nuclear receptor subfamily 1 group I member 3 (Homo sapiens), sequence (Q14994 whole entry, looked up, the tested form may be a part): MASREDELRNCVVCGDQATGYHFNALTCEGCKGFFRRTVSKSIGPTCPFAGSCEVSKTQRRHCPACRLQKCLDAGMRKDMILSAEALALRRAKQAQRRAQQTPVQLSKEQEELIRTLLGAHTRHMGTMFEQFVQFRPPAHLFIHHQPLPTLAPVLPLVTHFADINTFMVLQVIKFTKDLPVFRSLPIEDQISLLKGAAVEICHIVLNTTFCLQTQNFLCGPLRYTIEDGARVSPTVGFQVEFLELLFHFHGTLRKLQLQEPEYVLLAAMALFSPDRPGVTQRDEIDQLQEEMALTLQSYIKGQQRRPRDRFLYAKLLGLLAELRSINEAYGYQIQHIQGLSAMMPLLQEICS
In short: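 Transiently transfected HepG2, multiplex TRANS reporters (CAR-Gal4 chimera driving GAL4-UAS reporter). 24 h dosing. Readout: reporter transcript by RT-PCR + capillary electrophoresis, fluorescence intensity; positive direction vs DMSO.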

[18] = biological target: Steroid hormone receptor ERR1 (Homo sapiens) (UniProt P11474); assay: ATG_ERRa_TRANS: Attagene TRANS-FACTORIAL HepG2 Assay for human Estrogen-Related Receptor alpha (ERRa) (AID 2282971); details: HepG2 Attagene TRANS reporter, ERRa transactivation
In short: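 Transfected HepG2, 24 h dosing, ERRa-Gal4 chimera driving GAL4-UAS reporter. Readout: reporter mRNA via RT-PCR plus capillary electrophoresis (fluorescence). Positive direction vs DMSO control.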

[19] = biological target: Bile acid receptor (Homo sapiens) (UniProt Q96RI1); assay: ATG_FXR_TRANS: Attagene TRANS-FACTORIAL HepG2 Assay for Farnesoid X Receptor (FXR) (AID 2282979); details: HepG2 Attagene TRANS FXR-GAL4 reporter transcription;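 further: hits raise reporter mRNA above DMSO so AC50 marks FXR activation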
In short: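 Read-out: fluorescent reporter transcripts quantified by capillary electrophoresis after RT-PCR of total RNA. Source cells were HepG2 transiently carrying chimeric NR-GAL4 plus GAL4-UAS reporter units, dosed 24 h. Activity fitted upward relative to DMSO baseline.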

Row | SMILES | outcome [1] | outcome [2] | outcome [3] | outcome [4] | outcome [5] | outcome [6] | outcome [7] | outcome [8] | outcome [9] | outcome [10] | outcome [11] | outcome [12] | outcome [13] | outcome [14] | outcome [15] | outcome [16] | outcome [17] | AC50 [15] | outcome [18] | outcome [19]
2 | CC(CO)c1ccccc1 (stereo not drawn) | inactive | inactive | inactive | inactive |  |  |  |  | inactive |  |  |  |  | inactive | inactive |  |  |  |  | 
3 | Cc1cccc(O)c1 | inactive | inactive | inactive | inactive |  |  | inactive |  |  |  | inactive | inactive | inactive | inactive | inactive | inactive |  |  |  | 
4 | CCOC(=O)CC1(C)OCC(C)O1 (stereo not drawn) | inactive | inactive | inactive | inactive |  | inactive |  |  | inactive |  | inactive |  |  | inactive | inactive |  | inactive |  |  | 
5 | CC(C)C(=O)c1ccccc1 | inactive | inactive | inactive | inactive | inactive |  |  | inactive |  | inactive |  | inactive |  | inactive |  |  |  | 0.604 µM (active) | inactive | 
6 | N#CCCCC(C#N)CCC#N (stereo not drawn) | inactive | inactive | inactive | inactive |  |  |  | inactive | inactive |  | inactive |  | inactive | inactive |  | inactive |  |  | inactive | 
7 | CCCC(O)C(CC)CO (stereo not drawn) | inactive | inactive | inactive | inactive |  |  |  | inactive |  | inactive | inactive | inactive | inactive | inactive |  |  |  |  |  | 
8 | CCO[Si](CCC#N)(OCC)OCC | inactive | inactive | inactive | inactive |  | inactive | inactive | inactive | inactive | inactive | inactive | inactive | inactive | inactive | inactive |  |  |  |  | inactive
9 | [Na+] | inactive | inactive | inactive | inactive | inactive |  |  |  |  |  |  |  | inactive | inactive |  |  |  |  |  | 
10 | CC(C)=CCCC(C)=CC(=O)O | inactive | inactive | inactive | inactive |  |  |  | inactive | inactive |  |  |  |  | inactive |  |  |  |  |  | 
11 | C1CCCNCC1 | inactive | inactive | inactive | inactive | inactive |  |  |  | inactive | inactive | inactive |  | inactive | inactive |  |  | inactive |  |  | 
12 | OC[C@H]1O[C@@H](O[C@H]2[C@H](O)[C@@H](O)[C@H](O)O[C@@H]2CO)[C@H](O)[C@@H](O)[C@H]1O | inactive | inactive | inactive | inactive |  | inactive | inactive | inactive |  |  |  |  | inactive | inactive | inactive |  | inactive |  |  | inactive
13 | CC(C)Cc1ccc(C(C)C(=O)O)cc1 (stereo not drawn) | inactive | inactive | inactive | inactive | inactive |  |  |  |  | inactive |  | inactive | inactive | inactive |  | inactive |  | 36.4 µM (active) | inactive | 
